Where a name gives a salt, the structure may show the parent alone. ± gives the standard deviation of the averaged measurements. Whole data set: some 2,600 compounds, median “MBP+ mature oligodendrocyte number relative to DMSO vehicle control” near -0.34, cut for the highest 2% near 13. Many of the other results were omitted from the sample, so the highest values are more common in it than they were.
These compounds were tested on jimpy (Plp1 jimpy) mouse iPSC-derived oligodendrocyte progenitor cells (assay: MBP+ mature oligodendrocyte number relative to DMSO vehicle control (SDs above negative control mean); higher = more surviving jimpy oligodendrocytes (rescue)). Details: 10 µM; 3 days.
Description: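 Primary phenotypic screen of >3,000 bioactive compounds (Selleck L1700 and Sigma LO1280 libraries) at a single dose of 10 µM. Compounds were added to jimpy (Plp1 mutant) mouse iPSC-derived OPCs at the start of thyroid hormone-induced oligodendrocyte differentiation, one well per compound in 384-well plates. After 3 days cells were stained for MBP, Sox10 and DAPI and imaged with an Operetta system. MBP+ oligodendrocyte number and total cell number were expressed as the number of SDs above the mean of the DMSO negative control on the same plate (n=16 control wells per plate). Hits were defined as >=4 SD for oligodendrocytes and >=2 SD for total cells.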

SMILES | MBP+ mature oligodendrocyte number
CN1c2ccccc2C(=O)N2CCc3c([nH]c4ccccc34)C21 (stereo in doubt) [Evodiamine] | -2.4
Cc1ccc(NCCCc2ccccc2)c(N)c1 | < -6.35
CC(C)S(=O)(=O)N[C@H]1CCOC[C@@H]1c1ccc(-c2ccc(C#N)s2)cc1 | -3.15
CO[C@@H](C(=O)N1Cc2[nH]nc(NC(=O)c3ccc(N4CCN(C)CC4)cc3)c2C1)c1ccccc1 | -6.61
CC(=O)[C@H]1CC[C@H]2[C@@H]3CCC4=CC(=O)CC[C@]4(C)[C@H]3CC[C@]12C [Progesterone] | 15.4 ± 7.2
C[C@]12C[C@H](O)[C@H]3[C@@H](CCC4=CC(=O)CC[C@@]43C)[C@@H]1CC[C@@H]2C(=O)CO [Corticosterone] | 1.49
CC(=O)[C@H]1CC[C@H]2[C@@H]3C=CC4=CC(=O)CC[C@@]4(C)[C@@H]3CC[C@]12C [Dydrogesterone] | 0.153
O=C1NC(=O)c2c1c(-c1ccccc1)cc1[nH]c3ccc(O)cc3c21 | < -3.97
CNC(=O)c1ccc(N2C(=S)N(c3cnc(C#N)c(C(F)(F)F)c3)C(=O)C23CCC3)cc1F | 5.74
CNC(=O)c1ccc(N2C(=S)N(c3ccc(C#N)c(C(F)(F)F)c3)C(=O)C2(C)C)cc1F [Enzalutamide (MDV3100)] | 16.6
CC1(C)NC(=O)N(c2ccc([N+](=O)[O-])c(C(F)(F)F)c2)C1=O [Nilutamide] | -0.755
N=C(N)SCCc1c[nH]cn1 [Imetit dihydrobromide] | -0.363
O=C(Nc1cccnc1)c1cc(-c2ccnc(F)c2)ccc1OCc1ccccc1 | -0.282
Cc1cc(-c2ncc(CC(=O)Nc3ccc(-c4cnccn4)cn3)cc2C)ccn1 | 13.8
Cc1cc(-c2ccc(CC(=O)Nc3ccc(-c4cccnc4)cc3)cc2)ccn1 | 23.2
Cc1ccc(NC(=O)c2ccc(CN3CCN(C)CC3)cc2)cc1Nc1nccc(-c2cccnc2)n1 [Imatinib (STI571)] | -4.36
Cc1ccc(NC(=O)c2ccc(CN3CCN(C)CC3)cc2)cc1Nc1nccc(-c2cccnc2)n1 [Imatinib Mesylate (STI571)] | -5.56
COC[C@H](NC(=O)c1cnc(C)s1)C(=O)N[C@@H](COC)C(=O)N[C@@H](Cc1ccccc1)C(=O)[C@@]1(C)CO1 [Oprozomib (ONX 0912)] | -5.76
COc1cc2c(cc1O)[C@@H](Cc1ccc(O)c(Oc3ccc(C[C@@H]4c5cc(OC)c(OC)cc5CCN4C)cc3)c1)N(C)CC2 [Daurisoline] | < -3.85
Nc1nc2c(ncn2[C@@H]2O[C@H](CO)[C@@H](O)[C@@H]2O)c(=O)[nH]1 [Ara-G hydrate] | -0.925
